Shown are actives, neighbours in structure and some others; about 3.5% of the full set was active somewhere.
GPR151 activ – activators of human GPR151, primary screen, cell-based, PathHunter beta-arrestin, luminescence; PathHunter beta-arrestin GPR151 cells; activation, % at 11.2 µM; 650,000 compounds, 1% hits; AID 1508602, 2020; in the data active = activation above about 4.9%;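 also: 0% = median of compound wells and 100% = cells with positive control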
TEAD-YAP block – TEAD-YAP interaction inhibition, primary screen, TEAD-YAP interaction inhibitor project, luminescence, HEK-TIYL cells | TEAD-Gal4/YAP UAS-luciferase luminescence | inhibition, % at 9.12 µM | 640,000 compounds, 1.4% hits | AID 1259422, 2018; in the data active = inhibition above about 32%;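 also: 0% = median of test compound wells and 100% = reference inhibitor wells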
MITF primary – MITF inhibitors, primary screen, biochemical, AlphaScreen, human. AlphaScreen MITF homodimerization, bead proximity signal. inhibition, % at 2.6 µM. 650,000 compounds, 0.91% hits. AID 1259374, 2018; in the data active = inhibition above about 50%;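 also: 0% = vehicle wells with protein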
FBW7 act – FBW7 E3 ligase activators, primary screen, biochemical, AlphaScreen, human. F-box/WD repeat-containing protein 7 (Homo sapiens), Q969H0. AlphaScreen FBW7–phospho-cyclin E peptide binding, activator screen. normalized activity (activation), % at 26.1 µM. 650,000 compounds, 0.13% hits. AID 1259310, 2017; in the data active = normalized activity above about 1.9%;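 also: purified mutant Fbw7 with reduced substrate affinity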
GPR151 conf act – GPR151 activators, triplicate retest, confirmation, cell-based, PathHunter beta-arrestin, luminescence; shares compounds with GPR151 activ; GPR151 PathHunter beta-arrestin cells, 90 min; % of EA-reagent control over plate median; activation, % at 11.2 µM; 6,700 tested, under 10 active; AID 1508609, 2020;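 active = mean percent activation across replicates above the confirmation screen cutoff of 4.91%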
GPR119 ag – GPR119 activators in beta-arrestin cells, counter-screen for GPR151 activator project, cell-based, PathHunter beta-arrestin, luminescence, triplicate; shares compounds with GPR151 activ; 90 min; 0 = compound-well median, 100 = enzyme-acceptor control; activation, % at 11.2 µM; 6,700 compounds, 0.3% hits; AID 1508611, 2020;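 active = mean percent activation in the counterscreen above 29.09%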;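 also: counterscreen on off-target GPR119 to flag nonselective hits from the GPR151 activator screen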
Target sequence (Q8TDV5 whole entry, looked up): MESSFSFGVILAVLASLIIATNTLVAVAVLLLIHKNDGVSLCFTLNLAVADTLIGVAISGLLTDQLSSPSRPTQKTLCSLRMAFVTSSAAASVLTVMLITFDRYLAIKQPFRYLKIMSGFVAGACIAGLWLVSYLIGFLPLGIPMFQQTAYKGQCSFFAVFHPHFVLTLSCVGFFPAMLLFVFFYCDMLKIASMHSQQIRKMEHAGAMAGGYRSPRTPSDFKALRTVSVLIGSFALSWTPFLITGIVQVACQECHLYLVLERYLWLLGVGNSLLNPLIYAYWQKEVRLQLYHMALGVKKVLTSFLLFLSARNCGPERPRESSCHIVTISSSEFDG
An asterisk follows results filed as active; . = no result shown.

SMILES	GPR151 activ	TEAD-YAP block	MITF primary	FBW7 act	GPR151 conf act	GPR119 ag
CCn1nnnc1SCC(=O)N1CCN(C(=O)c2ccco2)CC1	5.0*	-9	2	0	-1	-9
CC1(C)CC(=O)c2sc(NC(=O)COc3ccc(Cl)cc3)nc2C1	6.4*	8	4	0	0	3
Cc1ccc(CC(CC(=O)O)C(=O)O)cc1 (centres undefined)	6.8*	-1	1	0	-1	-14
Cc1cc(C)n(-c2cc(NCCNC(=O)C(C)(C)Oc3ccc(Cl)cc3)nc(C)n2)n1	8.6*	10	-18	0	1	0
COc1ccc(-c2nc3s/c(=C/c4cc(OC)c(OC)c(OC)c4)c(=O)n3n2)cc1	-2	3	-5	0	.	.
COc1ccccc1OCC(=O)NCc1ccc(C)cc1	5.4*	-12	-3	1	0	4
CCC(=O)N(CCO)Cc1cc2cc3c(cc2[nH]c1=O)OCO3	-1	2	5	1	.	.
COc1cc(C(=O)Nc2ccc([N+](=O)[O-])cc2)cc(Br)c1OC	5.6*	7	6	1	0	2
Cc1cc2ccccc2c(=O)n1CC(=O)NCCN1CCOCC1	0	2	-10	0	.	.
O=C(O)CCCCNS(=O)(=O)c1ccccc1C(F)(F)F	9.4*	-13	13	1	-1	-4
Cc1ccc(CN(CC(=O)N2CCC(C)CC2)S(=O)(=O)c2ccc(C)cc2)cc1	-1	12	-1	0	.	.
C=CCOc1ccc(/C=C2\C(=O)NC(=O)N(C)C2=O)cc1Br	5.7*	4	14	0	1	8
CCCCOc1ccc(C(=O)Nc2nc(-c3ccc(OC)cc3OC)cs2)cc1	1	-1	-12	0	.	.
COc1ccc(-c2cnn3c(N4CCC[C@H]4CO)ccnc23)cc1OC	0	-23	-13	0	.	.
c1ccc(OCCNc2cc(NCCN3CCOCC3)ncn2)cc1	0	-3	23	0	.	.
OC1(c2cccc(F)c2)CCN(Cc2ccncc2)CC1	6.1*	-15	20	1	1	17
Cc1occc1-c1nnc(SCC(=O)Nc2sccc2C(N)=O)n1C	0	4	14	0	.	.
COc1cccc(CN(C(=O)/C=C/c2ccc(Cl)cc2)C2CCS(=O)(=O)C2)c1 (centres undefined)	6.9*	4	9	0	1	3
CCN(CC)CCOC(=O)c1ccc(NC(=O)CNC(=O)C2CCCCC2)cc1	5.9*	10	10	0	0	-8
O=C(NCc1cccnc1)c1ccnc(Nc2nccc3ccccc23)c1	-1	1	-4	0	.	.
O=c1oc2cc(OCc3ccc(F)cc3)ccc2c2c1CCC2	0	-13	-1	0	.	.
O=C(Nc1ccc2c3c(cccc13)CC2)c1cc(I)ccc1Cl	-1	17	-13	0	.	.
O=C(Nc1ccc([N+](=O)[O-])cc1)C1CC1	7.5*	8	5	0	1	-7
O=[N+]([O-])c1cccc(CN2CCC(N3CCN(Cc4ccccc4)CC3)CC2)c1	-1	-6	23	0	.	.
O=C(O)CCC(=O)NCc1cccnc1	7.5*	5	-8	0	1	12
SMILES	GPR151 activ	TEAD-YAP block	MITF primary	FBW7 act	GPR151 conf act	GPR119 ag
CN=C1NN=C(c2ccccc2OC)CS1	2	-10	5	0	.	.
COc1ccc(NC(=O)Nc2ccc(CN3CCN(C)CC3)cc2)cc1	0	-45	8	0	.	.
COc1ccc(CC2(C)OC(c3ccncc3)=NN2C(C)=O)cc1 (centres undefined)	1	10	4	0	.	.
CC(=O)CC1OC(=O)C(Oc2ccccc2)=C1Br (centres undefined)	0	-1	1	0	.	.
COc1ccc(-c2nc(Nc3ccc(N4CCOCC4)cc3)c3ncn(Cc4ccc(C(F)(F)F)cc4)c3n2)cc1	12*	9	-1	0	0	-7
O=C(NC1CC1)C1CCC(=O)N1C1CCCCC1 (centres undefined)	8.5*	0	12	0	-1	-8
CC(=O)Nc1ccccc1OC(F)F	7.1*	-3	7	0	1	13
CCN1CCc2c(sc(NC(=O)c3cccc(N4C(=O)CCC4=O)c3)c2C(N)=O)C1	-1	6	7	0	.	.
O=C1CC(C(=O)Nc2ccccc2Cl)c2ccccc21 (centres undefined)	9.4*	-1	8	0	0	0
CC(=O)c1c(C)[nH]c(C(=O)N2CCN(c3ccccc3)CC2)c1C	13*	5	14	0	-1	-3
O=c1c2ccccc2nc(/C=C/c2cn(Cc3ccccc3)c3ccccc23)n1-c1ccccc1[N+](=O)[O-]	0	2	4	0	.	.
O=C(Cc1cccs1)Nc1ccc(S(=O)(=O)NC2CCCCC2)cc1	-1	-10	7	0	.	.
O=C(CSc1ccc(F)cc1)Nc1nc(-c2ccc(F)cc2)cs1	7.7*	12	3	0	-2	12
CC(=O)Oc1ccc2c(=O)c(-c3cc4ccccc4o3)coc2c1	-6	8	8	0	.	.
O=C(NCc1n[nH]c(=S)n1-c1ccccc1Cl)c1ccccc1F	6.7*	4	2	0	2	3
Cc1cc(N2CCOCC2)nc(N2CCN(C(=O)Cc3cccs3)CC2)n1	11*	11	3	0	-1	-3
Cc1nc2c(C(=O)Nc3ccc(Cl)cc3)snc2c(=O)[nH]1	1	0	0	0	.	.
N#C/C(=C\c1[nH]c2ccccc2c1O)C(N)=NCCc1ccccc1	1	-8	4	0	.	.
O=S(=O)(Nc1ccc(I)cc1)c1ccccc1	0	-4	-4	0	.	.

Source: PubChem (The Scripps Research Institute Molecular Screening Center)
